Calls of active or inactive are those of the source. Rule for the calls: active = hit-call score of the fitted dose curve at least 0.9, where 1 is the maximum; inactive = score below 0.9.

Read-out in the test: Matrix Metallopeptidase 9 (MMP9), MMP9 (gene 4318)
The experiment in a line: BSK_KF3CT_MMP9: BioMAP Diversity Plus: KF3CT Assay for Matrix Metallopeptidase 9 (MMP9) Biomarker Activity (AID 2283074). As to conditions: primary human keratinocytes with fibroblasts; actives raise or lower the signal. As to the method: BSK_KF3CT is a cell-based, multiplexed-readout assay that uses keratinocytes and foreskin fibroblasts, a human skin primary cell co-culture, with measurements taken at 24 hours after chemical dosing in a 96-well plate.BSK_KF3CT_MMP9 is an assay component measured in the BSK_KF3CT assay. It measures MMP-9 antibody related to regulation of gene expression using ELISA technology.Data from the assay component BSK_KF3CT_MMP9 was analyzed into 1 assay endpoint. This assay endpoint, BSK_KF3CT_MMP9, was analyzed with bidirectional fitting relative to DMSO as the negative control and baseline of activity. Using a type of binding reporter, gain or loss-of-signal activity can be used to understand changes in the signaling as they relate to the gene MMP9. Furthermore, this assay endpoint can be referred to as a primary readout, because this assay has produced multiple assay endpoints where this one serves a signaling function. To generalize the intended target to other relatable targets, this assay endpoint is annotated to the protease intended target family, where the subfamily is matrix metalloproteinase.
The levels of cell surface (or secreted, indicated by the prefix "s") biomarker endpoints were measured by ELISA. Overt cytotoxicity to cells in confluent adherent cultures (all systems other than the BT system) was assessed by measuring total protein levels using sulforhodamine B (SRB) staining in parallel cultures at the time of biomarker measurements, indicated as SRB endpoints. For proliferation assays for adherent cell types, individual cell types are cultured at sub-confluence and relative cell numbers quantified by SRB staining at time points optimized for each system (48 h: 3C and CASM3C systems; 72 h: BT and HDF3CGF systems; 96 h: SAg system). SRB was performed by staining cells with 0.1% SRB after fixation with 10% TCA and reading wells at 560 nm.Viability and proliferation of PBMC (T cells) was quantified by Alamar Blue reduction for the SAg and BT systems. For PBMC viability (referred to as PBMC Cytotoxicity within the assay endpoint names), cells were plated (75,000/well in a 96-well plate) and then chemical samples added for 1 h before addition of activators, SEB and TSST-1 (20 ng/mL final concentration each). Cells were incubated for 90 h. Then, Alamar Blue (20 uL/well) (Invitrogen, Cat DAL1100) was added for 6 h, and the plates were read with a fluorescence microplate reader at 546/580 nm (excitation/emission). For PBMC proliferation, cells were plated and activated as above but incubated for only 16 h prior to addition of Alamar Blue. Plates were read after 6 h.
Take `Oc1ccc2c(c1)OC[C@@H](N1CCC(O)(c3ccc(F)cc3)CC1)[C@H]2O`: the result was inactive. With `O=C(O)Cc1ccccc1Nc1c(Cl)cccc1Cl`, the result was inactive. Turning to `COC(=O)c1ccc(O)cc1`, the result was inactive. On to `CCCCCCCCCCCCCCCCCC(=O)O`, for which the result was inactive. For the compound `OC[C@@H](O)[C@@H](O)[C@H](O)[C@H](O)CO`, the outcome was inactive. On to `CC1(C)NC(=O)NC1=O`, for which the result was inactive. For `Clc1cc(Cl)c(Cl)cc1Cl`, the result was inactive.

For `CCCCCCCC=O`, the outcome was inactive. In the case of `C=CCc1ccc(O)c(OC)c1`, the outcome was inactive. For orientation: AC50 means the concentration giving half of the maximal activity seen. Turning to `CCCCC(CC)COC(=O)CC(C(=O)OCC(CC)CCCC)S(=O)(=O)O` (stereo not given), the AC50 is 4.84 µM (active). As to `Nc1nc(N)c2nc(CNc3ccc(C(=O)N[C@@H](CCC(=O)O)C(=O)O)cc3)cnc2n1`, the result was inactive. Turning to `Cc1cc(=O)[nH]c(=S)[nH]1`, the outcome was inactive.

For the compound `Cc1ccc2ncccc2c1`, the outcome was inactive. Take `Cc1cccc(C)c1O`: the result was inactive.

Regarding `CC(=O)OC/C=C(\C)CCC=C(C)C`, the outcome was inactive. `NCCO`: the outcome was inactive. On the same count and under the same terms, the result for `Cc1c(C(=O)O)c(O)cc2c1C(=O)c1c(O)c([C@@H]3O[C@H](CO)[C@@H](O)[C@H](O)[C@H]3O)c(O)c(O)c1C2=O` reads “inactive”; that for `CN1CCCC1=O`, “inactive”. Take `CCOc1ccc2c(c1)C(C)=CC(C)(C)N2`: the outcome was inactive.

For the compound `CCc1c(C(=O)NN2CCCCC2)nn(-c2ccc(Cl)cc2Cl)c1-c1ccc(Br)cc1`, the AC50 was 4.31 µM (active). `Cc1cc(NC(=O)C(=O)O)cc(C)c1Oc1ccc(O)c2c1CCC2`: the result was inactive.

For the compound `CC(CO)OC(C)CO` (stereo not given) (tested in a mixture with another compound), the result was inactive. As for `Cc1ccc(C(C)C)c(O)c1`, the outcome was inactive. Same read-out and setting: the result for `CCCCCCCCCCC` reads “inactive”; that for `CC(C)(C)c1cc(O)c(C(C)(C)C)cc1O`, “inactive”. Same read-out and setting: the result for `CC(=O)Oc1ccccc1C(=O)O` reads “inactive”; that for `CCCCCCCCCCO`, “inactive”. As to `Cc1oc(-c2ccccc2)nc1CCOc1cccc2c1ccn2CCC(=O)O`, the outcome was inactive. Regarding `O=c1c(O)c(-c2ccc(O)c(O)c2)oc2cc(O)cc(O)c12`, the AC50 is 20 µM (active). With `Cc1nc(C)nc(N2C[C@@H](C)N(c3ccnc([C@@H](C)O)n3)[C@@H](C)C2)n1`, the outcome was inactive. On the same count and under the same terms, to `COc1cc(S(=O)(=O)O)c(C)cc1N=Nc1c(O)ccc2cc(S(=O)(=O)O)ccc12` belongs “inactive”.

Consider `CCCc1cc(=O)[nH]c(=S)[nH]1`, for which the outcome was inactive. On the same count and under the same terms, to `O=c1[nH]cc(F)c(=O)[nH]1` belongs “inactive”. Take `O=C(O)CCCCC(=O)O`: the outcome was inactive.

For `CCCCCCCCCCCCCCCC`, the outcome was inactive. Consider `C[Si]1(C)O[Si](C)(C)O[Si](C)(C)O[Si](C)(C)O1`, for which the result was inactive. Same read-out and setting: the result for `CC(=O)C(C)=CC1C(C)=CCCC1(C)C` (stereo not given) reads “inactive”; that for `COc1ccc(C)cc1N`, “inactive”.

For the compound `C1CCC(SSC2CCCCC2)CC1`, the concentration at half-maximal activity (AC50) is 13.7 µM (active).

Consider `CC1(C)CC(N=C=O)CC(C)(CN=C=O)C1` (stereo not given), for which the result was inactive.
